From PubChem
The entries come from a sample that favours hits as a whole.
Dicer processing: blocks human Dicer maturation of pre-miR-21; Q9UPY3; cat-ELCCA pre-miR-21 Dicer processing, chemiluminescence; hits give high values; z-score at 25 µM; 47,000 tested, 6% active; AID 1347074; in the data active = z-score above about 3, passing the limit was not always enough;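 also: plate controls were vehicle for no effect and no enzyme for full effect; higher signal means more uncleaved substrate so more Dicer inhibition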
Active calls of the source: *.

SMILES	Dicer processing
CCOc1cccc(=O)c2c(C)n(-c3ccc(C)cc3)c(C)c12	1.3
CCOC(=O)c1c(NC(=S)N2CCc3ccccc32)sc2c1CCN(C(=O)OCC)C2	-0.3
CCOC(=O)C(NC(=O)CC)(Nc1ccc(F)cc1)C(F)(F)F (configuration not stated)	6.6
CC(C)CNc1nc(Oc2ccc(=O)n(-c3ccccc3)n2)nc(N2CCOCC2)n1	3.6*
COC(=O)C1=C(N)Oc2cc(N(C)C)ccc2C1c1ccccc1OC (configuration not stated)	3.2*
Cc1cc(C)n(NC(=S)NC2CC3C=CC2C3)c(=O)c1C#N (configuration not stated)	-1.8
Cn1c(=O)c2c(ncn2CC(=O)Nc2ccc3c(c2)OCCO3)n(C)c1=O	0.53
Cn1c(SCC(=O)Nc2cccc(C(F)(F)F)c2)nnc1-c1cncc(C#Cc2ccccc2)c1	0.25
CC(C)(C)c1cc(Cl)c(OS(=O)(=O)c2cc(Cl)cc(Cl)c2)c(Br)c1	-0.25
O=C(C1Sc2nnc(-c3ccccc3)n2NC1c1ccc(Cl)cc1)N1CCCCC1 (configuration not stated)	-0.94
Cc1nc2c(cnn2-c2ccccc2)c(=O)n1-c1cccc2ccccc12	3.2*
COc1cc(N)c(Cl)cc1C(=O)OCCN1CCCCC1	-0.67
O=C1c2ccccc2-c2c1c1ccccc1c(=O)n2Cc1ccc2c(c1)OCO2	3.1*
CN(C)S(=O)(=O)N(CC(=O)Nc1ccc(F)c(F)c1)c1ccccc1	4.3*
O=C(ON=C(c1ccc(F)cc1)c1ccc(F)cc1)c1ccc(Cl)cc1	-0.36
Cc1c(NC(=O)CCCC(=O)O)c(=O)n(-c2ccccc2)n1C	-0.59
CC(C)NC(=O)C1c2ccccc2Oc2ccccc21	2.8
OCCCc1nc2cc3ccccc3cc2[nH]1	0.64
O=c1c2ccccc2c(Br)cn1Nc1ccc(Br)cc1	-1.6
CCCCc1c(C)nc(N)[nH]c1=O	-0.14
Nc1ccc(SC(C[N+](=O)[O-])c2ccccc2C(F)(F)F)cc1 (configuration not stated)	-9.4
O=C(Cn1nnc(-c2ccccc2C(F)(F)F)n1)NNS(=O)(=O)c1cccc(Cl)c1	0.86
Cn1nc(-c2ccccc2)cc1NS(=O)(=O)c1ccc(C(F)(F)F)cc1	-0.47
CCOC(=O)Cc1nc2ccccc2[nH]1	2.8
O=[N+]([O-])c1cc(F)ccc1/C=C/N1CCCC1	1.2
SMILES	Dicer processing
COc1ccc(-c2ccc(C#N)c(=O)[nH]2)cc1	1.1
CC1=C(C)CC2C(=O)N(c3ccc(C(C)C)cc3)C(=O)C2C1 (configuration not stated)	0.72
Cn1c(CSC2CN(C(c3ccccc3)c3ccccc3)C2)n[nH]c1=S	-1.4
Cc1ccc(C(=O)CSC(=S)SC(C)(C)C)cc1	-2.5
O=[N+]([O-])c1cccc(NC2O[C@H](CO)[C@@H](O)[C@H](O)[C@H]2O)c1 (some centres not stated)	-0.47
Clc1ccccc1N/N=C/Cc1nnnn1-c1ccccc1	0.48
FC(F)(F)c1cc(-c2ccc(Cl)cc2)nc2cc(C3CC3)nn12	-0.53
CCOC(=O)c1sc(N2C(=O)c3oc4ccc(C)cc4c(=O)c3C2c2ccc(OC)cc2)nc1C (configuration not stated)	0.35
O=C(CSc1ncn[nH]1)N1CCc2ccccc21	0.69
CCCOC(=O)c1c(NC(=O)Cn2nc([N+](=O)[O-])cc2C)sc2c1CCCC2	4.3*
O=C(OCc1ccc(Cl)cc1)c1cnc(N2CCSCC2)nc1C(F)(F)F	-1.4
Cc1ccc(C(=O)CC2(O)C(=O)Nc3ccc(Br)cc32)s1 (configuration not stated)	-0.26
CC(=O)n1c(-c2ccc(C)cc2)cc(-c2ccc(C)cc2)c(C#N)c1=O	3.4*
O=C(Nc1ccc(F)cc1)c1csc2c1CCCC2	0.54
CC1CCN(c2ccc([N+](=O)[O-])c(Oc3nc4c(Cl)cc(Cl)cc4s3)c2)CC1	-0.72
O=C(NNc1cc(Cl)ccc1Cl)c1sccc1Cl	5.2*
CCN(/C=C/c1nnnn1-c1ccc(Br)cc1)CC	-0.37
Cn1c(NCc2ccc(F)cc2)cc(=O)n(C)c1=O	-0.02
Cc1nnsc1C(=O)O/N=C(/N)COc1ccc(C2SCCS2)cc1	2.2
CCCc1[nH]nc2c1C(c1ccc(F)cc1)C(C#N)=C(N)O2 (configuration not stated)	-2
Cc1nc(C(F)(F)F)nc(Sc2ccc(Cl)cc2)c1C	-2
CCOC(=O)C1=NN(c2ccccc2)C2(C(=O)c3ccccc3C2=O)C1c1ccc(Cl)cc1 (configuration not stated)	-0.68
COC(=O)CSC1=C(C#N)C(c2ccc(O)cc2)CC(=O)N1 (configuration not stated)	0.15
CC1CC(=O)c2cn3nc(-c4ccncc4)nc3nc2C1 (configuration not stated)	-1.3
CC1(C)CC(=O)C2=C(C1)OC1CCCCC21 (configuration not stated)	3.4*
NC(=O)c1cc(-c2ccccc2)sc1NC(=O)c1ccco1	0.11
Cc1ccc(-c2n[nH]c(S(C)(=O)=O)c2C#N)cc1	-2.1
COC(=O)C1=NN(c2ccccc2OC)C2C(=O)N(c3ccc(Br)cc3)C(=O)C12 (configuration not stated)	-3.9
